Source: PubChem BioAssay
Active and inactive are the calls of the source. Unless noted, how the calls were made is not given here.

Key:
[1] = test system: Wnt5a (protein binding on small-molecule microarray); assay: Wnt5a binders on small-molecule microarray, primary screen, biophysical, 635/667 nm fluorescence (AID 1142); conditions: 635 nm fluorescence, higher = more signal;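 further: fluorescence read at 667 nm with signal to noise per printed feature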
[2] = cell viability in Huh7 cells, primary screen, cytotoxicity control for HCV replication inhibitor project, CellTiter-Glo luminescence, basal, 48 h (AID 1143); conditions: Huh7 HCV replicon, higher = more signal, called active from +8 up or from −8 down;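 further: Huh7 hepatoma cells carrying a hepatitis C replication reporter with no stimulus; test concentration not given here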
[3] = P. aeruginosa biofilm formation inhibitors, primary screen, PAO1 strain, BacTiter-Glo luminescence, LB-PBS (AID 1144); conditions: 12 h, higher = more signal
[4] = CREB reporter modulators without forskolin, primary screen, cell-based, PC12, CRE-LacZ reporter, unstimulated (AID 1145); conditions: no forskolin, luminescence, 4.5 h, higher = more signal, called active from +8 up or from −8 down
[5] = CREB reporter modulators under forskolin, primary screen, cell-based, PC12, CRE-LacZ reporter, forskolin-stimulated (AID 1146); conditions: luminescence, 4.5 h, higher = more signal, called active from +8 up or from −8 down;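 further: PC12 cells with 6xCRE LacZ reporter stimulated by forskolin 10 µM; beta-galactosidase reporter signal reflecting CREB driven transcription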
[6] = target: Streptavidin (Streptomyces avidinii) (UniProt P22629); assay: streptavidin binders on small-molecule microarray, primary screen, artefact control for SMM compound annotation, biophysical, 635/667 nm fluorescence (AID 1147); conditions: streptavidin binding, higher = more signal;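 further: signal reflects streptavidin binding to arrayed compounds as a control protein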
[7] = small-molecule binders of probe aInhba, primary screen, biochemical, small-molecule microarray, 635/667 nm fluorescence (AID 1148); conditions: higher = more signal;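 further: score merges 667nm spot fluorescence with signal-to-noise for antibody binding to printed compounds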
Torsin-1A (Homo sapiens) [8] = target: Torsin-1A (Homo sapiens) (UniProt O14656); assay: torsin A binders from cell lysate, primary screen, small-molecule microarray, wild-type, 635/667 nm (AID 1149); conditions: COS7 hTOR1A-WT lysate, 635 nm fluorescence, higher = more signal
Torsin-1A (Homo sapiens) [9] = target: Torsin-1A (Homo sapiens) (UniProt O14656); assay: small-molecule binders of mutant TOR1A in lysate, primary screen, cell lysate, small-molecule microarray, COS7 lysate, 635/667 nm fluorescence (AID 1150); conditions: COS7 hTOR1A mutant lysate, 635 nm fluorescence, higher = more signal;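 further: score pools 667 nm emission and signal to noise measuring lysate protein binding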
[10] = test system: Sonic hedgehog protein (Shh); assay: small-molecule binders of Shh protein, primary screen, biochemical, small-molecule microarray, 635/667 nm fluorescence (AID 1151); conditions: small-molecule microarray binding, 635 nm fluorescence; higher = more signal;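 further: Shh protein binding to compounds spotted on small-molecule microarray slides; score combines spot fluorescence intensity with signal-to-noise across triplicate slides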
[11] = E. coli DRC41 culture turbidity changes, primary screen, E. coli filamentation inducer project, strain DRC41, OD650, 48 h (AID 1152);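 further: E. coli MC1000 strain DRC41 lacking acrAB efflux pump and sulA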; conditions: E. coli DRC41 (acrAB sulA), higher = more signal, called active from +8 up or from −8 down
[12] = small-molecule binders of probe aLefty1, primary screen, biochemical, small-molecule microarray, 635/667 nm fluorescence (AID 1153); conditions: higher = more signal;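 further: score merges spot fluorescence with signal-to-noise ratio from the scanned slide images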
[13] = PSAC antagonists in infected red cells, primary screen, cell-based, P. falciparum Indochina, OD700, 1 h (AID 1154); conditions: P. falciparum Indochina infected RBC osmotic lysis, higher = more signal, called active from +8 up or from −8 down
[14] = PSAC antagonists in infected red cells, primary screen, cell-based, P. falciparum Indochina, OD700, 2 h (AID 1155);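 further: lysis reports solute entry through the parasite surface anion channel PSAC; channel blockers reduce lysis of infected cells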; conditions: P. falciparum Indochina infected erythrocytes, osmotic lysis OD700; higher = more signal, called active from +8 up or from −8 down
[15] = osmotic lysis modulators in infected erythrocytes, primary screen, PSAC antagonist project, cell-based, P. falciparum Indochina, OD700, 3 h (AID 1156); conditions: higher = more signal, called active from +8 up or from −8 down
[16] = PSAC antagonists in infected red cells, primary screen, cell-based, P. falciparum Indochina, OD700, 18 h (AID 1157); conditions: P. falciparum Indochina infected erythrocytes, osmotic lysis OD700, 18 h; higher = more signal, called active from +8 up or from −8 down
[17] = modulators of S6 phosphorylation in cells, primary screen, cell-based, A549, cytoblot, luminescence, serum-stimulated (AID 1158); conditions: A549 phospho-S6 cytoblot, 5 h, higher = more signal;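 further: serum-stimulated A549 lung adenocarcinoma cells; signal is phosphorylated S6 detected by cytoblot immunostaining with HRP secondary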
[18] = target: NADPH oxidase 2 (Homo sapiens) (UniProt P04839); assay: NOX2-dependent H2O2 signal modulators, primary screen, NOX inhibitor project, cell-based, HEK293-NOX2, PMA-stimulated, Amplex Red fluorescence (AID 1159); conditions: 45 min, higher = more signal, called active from +8 up or from −8 down; further: test concentration not given here
[19] = target: NADPH oxidase 4 (Homo sapiens) (UniProt Q9NPH5); assay: NOX4-dependent H2O2 signal modulators, primary screen, NOX inhibitor project, cell-based, HEK293-NOX4, tetracycline-induced, Amplex Red fluorescence (AID 1160); conditions: 45 min, higher = more signal, called active from +8 up or from −8 down
[20] = target: NADPH oxidase 5 (Homo sapiens) (UniProt Q96PH1); assay: NOX5-dependent H2O2 signal modulators, primary screen, NOX inhibitor project, cell-based, HEK293-NOX5, Amplex Red fluorescence (AID 1161); conditions: HEK293-NOX5, ionomycin, 45 min, higher = more signal
Sequence of NADPH oxidase 5 (Homo sapiens) (Q96PH1 whole entry, looked up): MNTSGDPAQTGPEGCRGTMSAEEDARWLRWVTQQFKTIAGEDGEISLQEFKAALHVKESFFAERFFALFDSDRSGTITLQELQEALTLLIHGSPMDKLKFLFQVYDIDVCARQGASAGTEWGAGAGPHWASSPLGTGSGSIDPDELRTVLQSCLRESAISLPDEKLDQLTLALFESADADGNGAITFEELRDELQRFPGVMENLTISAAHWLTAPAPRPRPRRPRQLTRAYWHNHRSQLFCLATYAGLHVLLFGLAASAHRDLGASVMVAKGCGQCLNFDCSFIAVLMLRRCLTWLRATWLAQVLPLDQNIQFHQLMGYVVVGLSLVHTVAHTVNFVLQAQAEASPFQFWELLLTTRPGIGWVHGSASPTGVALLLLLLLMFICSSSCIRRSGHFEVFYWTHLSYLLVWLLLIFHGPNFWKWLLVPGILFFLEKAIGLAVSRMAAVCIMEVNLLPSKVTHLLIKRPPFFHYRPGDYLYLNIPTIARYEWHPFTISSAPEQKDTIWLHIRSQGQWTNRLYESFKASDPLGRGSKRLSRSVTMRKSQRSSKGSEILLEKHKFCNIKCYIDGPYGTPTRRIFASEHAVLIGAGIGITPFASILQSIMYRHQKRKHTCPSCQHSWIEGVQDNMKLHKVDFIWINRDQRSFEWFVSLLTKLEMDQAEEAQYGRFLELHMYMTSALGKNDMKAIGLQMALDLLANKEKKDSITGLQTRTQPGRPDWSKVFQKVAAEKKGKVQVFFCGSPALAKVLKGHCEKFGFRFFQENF

Sequence of NADPH oxidase 4 (Homo sapiens) (Q9NPH5 whole entry, looked up): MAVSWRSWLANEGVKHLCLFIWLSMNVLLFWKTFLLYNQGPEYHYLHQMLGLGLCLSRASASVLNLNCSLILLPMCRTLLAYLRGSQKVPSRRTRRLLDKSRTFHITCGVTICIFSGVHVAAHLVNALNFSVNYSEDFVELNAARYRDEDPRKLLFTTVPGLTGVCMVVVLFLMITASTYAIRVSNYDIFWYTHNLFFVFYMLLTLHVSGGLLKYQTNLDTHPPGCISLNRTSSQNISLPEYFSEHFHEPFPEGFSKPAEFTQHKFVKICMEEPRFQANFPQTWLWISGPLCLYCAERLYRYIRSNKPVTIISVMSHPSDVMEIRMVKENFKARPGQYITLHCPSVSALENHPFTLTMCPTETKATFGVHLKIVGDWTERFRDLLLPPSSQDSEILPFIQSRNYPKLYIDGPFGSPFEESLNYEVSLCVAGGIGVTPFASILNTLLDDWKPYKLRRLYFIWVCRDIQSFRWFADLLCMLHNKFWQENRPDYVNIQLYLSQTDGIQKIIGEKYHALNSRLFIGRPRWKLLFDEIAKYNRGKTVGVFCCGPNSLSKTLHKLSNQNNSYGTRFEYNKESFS
Sequence of Streptavidin (Streptomyces avidinii) (P22629 whole entry, looked up): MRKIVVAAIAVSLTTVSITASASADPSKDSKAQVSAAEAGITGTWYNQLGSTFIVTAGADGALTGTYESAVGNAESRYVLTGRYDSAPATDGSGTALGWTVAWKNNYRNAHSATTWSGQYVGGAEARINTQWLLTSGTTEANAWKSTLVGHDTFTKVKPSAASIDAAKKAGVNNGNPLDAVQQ
Sequence of Torsin-1A (Homo sapiens) (O14656 whole entry, looked up): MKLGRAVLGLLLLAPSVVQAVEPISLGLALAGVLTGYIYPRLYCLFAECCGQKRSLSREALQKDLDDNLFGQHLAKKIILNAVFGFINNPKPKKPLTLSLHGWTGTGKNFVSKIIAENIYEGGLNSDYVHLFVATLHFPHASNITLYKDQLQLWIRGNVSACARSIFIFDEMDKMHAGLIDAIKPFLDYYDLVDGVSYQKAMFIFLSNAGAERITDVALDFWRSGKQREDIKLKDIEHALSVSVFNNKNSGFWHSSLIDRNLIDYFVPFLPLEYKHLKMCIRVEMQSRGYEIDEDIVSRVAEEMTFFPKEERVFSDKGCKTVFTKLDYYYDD
Sequence of NADPH oxidase 2 (Homo sapiens) (P04839 whole entry, looked up): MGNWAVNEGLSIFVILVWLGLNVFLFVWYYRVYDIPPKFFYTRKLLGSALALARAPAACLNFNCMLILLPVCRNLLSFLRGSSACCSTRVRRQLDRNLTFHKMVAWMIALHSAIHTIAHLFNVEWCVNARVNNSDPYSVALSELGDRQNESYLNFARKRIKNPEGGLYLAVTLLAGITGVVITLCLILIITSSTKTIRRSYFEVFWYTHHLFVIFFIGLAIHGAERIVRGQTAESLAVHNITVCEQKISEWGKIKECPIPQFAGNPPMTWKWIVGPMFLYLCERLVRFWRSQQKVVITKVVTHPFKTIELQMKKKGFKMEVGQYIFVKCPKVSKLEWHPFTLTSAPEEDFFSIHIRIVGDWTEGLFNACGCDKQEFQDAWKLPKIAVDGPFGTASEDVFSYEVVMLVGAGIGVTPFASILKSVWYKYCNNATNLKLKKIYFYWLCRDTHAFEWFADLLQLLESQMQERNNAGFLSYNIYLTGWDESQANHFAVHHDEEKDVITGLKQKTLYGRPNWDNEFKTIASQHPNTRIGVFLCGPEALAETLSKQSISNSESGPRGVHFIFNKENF

| Structure (SMILES) | composite z-score [1] | z-score [2] | z-score [3] | z-score [4] | z-score [5] | composite z-score [6] | composite z-score [7] | composite z-score (Torsin-1A (Homo sapiens) [8]) | composite z-score (Torsin-1A (Homo sapiens) [9]) | composite z-score [10] | z-score [11] | composite z-score [12] | z-score [13] | z-score [14] | z-score [15] | z-score [16] | z-score [17] | z-score [18] | z-score [19] | z-score [20] |
| --- | --- | --- | --- | --- | --- | --- | --- | --- | --- | --- | --- | --- | --- | --- | --- | --- | --- | --- | --- | --- |
| CC(C)(C)OC(=O)CC[C@]1(C(=O)N2CCOCC2)N=C(c2ccc(OCCCO)cc2)O[C@H]1c1ccccc1N=[N+]=[N-] | 0.846 | -0.884 (inactive) | 1.17 (inactive) | 1.31 (inactive) | -1.4 (inactive) | 1.42 | 0.236 | 0.64 | 1.7 | -0.371 | 1.52 (inactive) | 0.171 | 33 (active) | 31.2 (active) | 1.75 (inactive) | 2.8 (inactive) | -0.435 | -1.71 (inactive) | -0.279 (inactive) | -1.94 |
| OCCCC1=CC(c2cccs2)N(Cc2cc3c(cc2Br)OCO3)CC1 (stereo not given) | -0.094 | -1.18 (inactive) | -0.137 (inactive) | 0.0563 (inactive) | -0.056 (inactive) | -0.0072 | -0.024 | 0.155 | 0.396 | 1.4 | -1.3 (inactive) | 0.187 | 5.53 (inactive) | 0.887 (inactive) | -0.281 (inactive) | 0.625 (inactive) | -0.684 | -0.283 (inactive) | -0.294 (inactive) | -0.768 |
| N#Cc1ccc(NN2C(C(O)C(c3ccccc3)c3ccccc3)C=CC3C(=O)N(c4ccccc4)C(=O)C32)cc1 (stereo not given) | 0.382 | -0.919 (inactive) | -0.731 (inactive) | 0.243 (inactive) | -0.69 (inactive) | 1.21 | 0.204 | 0.604 | 0.274 | -0.634 | -0.0948 (inactive) | 0.651 | 5.66 (inactive) | 0.96 (inactive) | 0.891 (inactive) | 1.24 (inactive) | 0.151 | -1.99 (inactive) | -2.82 (inactive) | -2.49 |
| CN1C(=O)C2C=CC(C(O)c3ccc([N+](=O)[O-])cc3)N(N3CCCCC3)C2C1=O (stereo not given) | 0.466 | 0.576 (inactive) | -0.711 (inactive) | 1.01 (inactive) | 0.316 (inactive) | 0.901 | 0.464 | 0.319 | 0.603 | -0.041 | -1.74 (inactive) | 0.385 | 2.06 (inactive) | 1.36 (inactive) | -0.0207 (inactive) | 0.9 (inactive) | -0.919 | 0.114 (inactive) | -2.07 (inactive) | -1.12 |
| C=CCNC(=O)[C@@H]1[C@H]2C(=O)O[C@H](c3ccccc3)[C@H](c3ccccc3)N2[C@H](c2ccccc2OCCO)[C@@]12C(=O)N(C(=O)OCCOC)c1ccccc12 | 0.562 | -4.46 (inactive) | 1.23 (inactive) | 0.204 (inactive) | -0.768 (inactive) | 0.209 | -0.0259 | 0.226 | 0.603 | 2.17 | -0.91 (inactive) | 0.238 | 2.92 (inactive) | 1.24 (inactive) | -0.693 (inactive) | 1.05 (inactive) | -0.458 | 1.88 (inactive) | -0.691 (inactive) | -0.1 |
| COc1ccc(C#Cc2ccc3c(c2)[C@]2(C(=O)N3)[C@H](C(=O)NC[C@H](O)c3ccccc3)[C@H]3C(=O)O[C@H](c4ccccc4)[C@H](c4ccccc4)N3[C@@H]2c2ccc(O)cc2)cc1 | 0.288 | -2.62 (inactive) | -1.1 (inactive) | -0.141 (inactive) | -0.301 (inactive) | 0.539 | -0.128 | 0.179 | 0.587 | 1.24 | 0.078 (inactive) | -0.0984 | -0.476 (inactive) | 0.657 (inactive) | -1.03 (inactive) | 0.909 (inactive) | -0.434 | 1.25 (inactive) | 0.118 (inactive) | -0.339 |
| O=C1C[C@@](C(=O)NCC(F)(F)F)(c2ccc([N+](=O)[O-])cc2)[C@@H](c2ccc(CO)cc2I)N1C1CCCCC1 | 0.318 | -4.26 (inactive) | -0.148 (inactive) | 0.558 (inactive) | -0.503 (inactive) | 0.514 | -0.0421 | 0.281 | 0.35 | 0.491 | -0.629 (inactive) | 0.165 | 16.9 (active) | 1.79 (inactive) | 2.56 (inactive) | 0.599 (inactive) | -0.417 | 0.979 (inactive) | -0.0876 (inactive) | 0.612 |
| CC(C)NC(=O)[C@@]1(C)c2ccccc2C(=O)N(Cc2cc(C(F)(F)F)cc(C(F)(F)F)c2)[C@H]1c1ccc(CO)cc1 | -0.533 | -3.78 (inactive) | 1.03 (inactive) | 0.648 (inactive) | -0.405 (inactive) | -0.417 | -0.269 | -0.979 | -0.723 | -0.328 | -0.204 (inactive) | 0.0328 | 11.8 (active) | 1.66 (inactive) | 1.35 (inactive) | 0.377 (inactive) | 0.401 | -1.13 (inactive) | 0.154 (inactive) | 0.685 |
| COc1ccc(C#Cc2ccc3c(c2)[C@]2(C(=O)N3)[C@H](c3ccccc3OCCO)N3[C@H](c4ccccc4)[C@H](c4ccccc4)OC(=O)[C@H]3[C@@H]2C(=O)Nc2nc3ccccc3s2)cc1 | 0.469 | -1.62 (inactive) | -0.726 (inactive) | -1.28 (inactive) | -1.38 (inactive) | 1.09 | 1.06 | 0.0821 | 0.479 | 1.52 | -0.89 (inactive) | 1.78 | 1.35 (inactive) | 1.67 (inactive) | 1.46 (inactive) | 0.457 (inactive) | -0.0333 | -1.26 (inactive) | -0.977 (inactive) | -4.34 |
